This is an account of results in PubChem BioAssay.

Active and inactive are the calls of the source. Unless noted, the rule behind the calls is not given here.

Assay [1] is described as follows: compounds binding Alexa647 anti-His antibody – biochemical, small-molecule microarray, 635 nm fluorescence, artefact control for SMM control protein annotation, primary screen (AID 1128).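 Note: score merges feature fluorescence with signal-to-noise for each printed compound spot.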 The following applies: higher = more signal.
Assay [2] has as its system Human papillomavirus type 1a E7 protein (residues 1-88). Put plainly: HPV1a E7 small-molecule binders, primary screen, biochemical, small-molecule microarray, residues 1-88, 635 nm (AID 1129). Particulars: small-molecule microarray binding, fluorescence 635 nm; higher = more signal.
Assay [3] deals with Focal adhesion kinase 1 (Homo sapiens) (UniProt Q05397). Put plainly: PTK2 protein binding on printed compound slides – biochemical, small-molecule microarray, 635/667 nm fluorescence, BSA, DTT, primary screen (AID 1130).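 Note: composite of spot emission at 667 nm and signal to noise over triplicate slides.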 The following applies: 635 nm fluorescence, higher = more signal.
Chain of Focal adhesion kinase 1 (Homo sapiens) (Q05397 whole entry, looked up): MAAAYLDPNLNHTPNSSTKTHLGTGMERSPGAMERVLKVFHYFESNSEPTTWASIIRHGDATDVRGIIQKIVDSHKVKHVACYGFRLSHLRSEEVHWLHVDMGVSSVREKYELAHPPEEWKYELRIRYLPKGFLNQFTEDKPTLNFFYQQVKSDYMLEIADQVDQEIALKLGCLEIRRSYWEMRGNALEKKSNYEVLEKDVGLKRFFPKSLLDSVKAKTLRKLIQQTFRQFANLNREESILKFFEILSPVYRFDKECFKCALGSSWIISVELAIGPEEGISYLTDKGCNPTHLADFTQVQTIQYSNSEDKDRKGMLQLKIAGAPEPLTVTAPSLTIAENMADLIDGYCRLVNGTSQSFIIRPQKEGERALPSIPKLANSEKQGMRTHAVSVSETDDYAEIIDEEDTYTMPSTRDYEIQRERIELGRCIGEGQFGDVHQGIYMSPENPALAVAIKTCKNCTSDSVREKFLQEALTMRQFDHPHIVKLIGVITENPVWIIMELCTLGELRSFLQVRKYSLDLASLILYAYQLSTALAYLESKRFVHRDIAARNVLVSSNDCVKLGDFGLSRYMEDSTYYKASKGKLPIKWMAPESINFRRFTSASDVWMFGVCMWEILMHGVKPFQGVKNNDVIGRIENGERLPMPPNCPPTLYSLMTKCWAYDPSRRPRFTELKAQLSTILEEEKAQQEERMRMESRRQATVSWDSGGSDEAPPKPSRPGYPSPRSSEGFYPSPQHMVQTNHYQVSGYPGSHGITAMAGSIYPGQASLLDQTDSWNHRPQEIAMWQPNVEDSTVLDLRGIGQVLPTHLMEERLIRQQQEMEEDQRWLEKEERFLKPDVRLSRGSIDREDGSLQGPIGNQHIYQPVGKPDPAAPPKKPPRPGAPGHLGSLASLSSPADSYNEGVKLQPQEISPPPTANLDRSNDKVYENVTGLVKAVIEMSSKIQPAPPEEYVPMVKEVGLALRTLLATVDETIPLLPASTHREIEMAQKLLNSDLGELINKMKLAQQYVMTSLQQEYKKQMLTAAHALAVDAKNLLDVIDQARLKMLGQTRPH
Assay [4] has as its system Fibrinogen (Alexa647-labelled). Put plainly: Alexa647-fibrinogen binding to printed small molecules – biochemical, small-molecule microarray, 635/667 nm fluorescence, artefact control for SMM control-protein annotation, profiling panel (AID 1131).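 Note: z-score merges 667 nm fluorescence with per-spot signal-to-noise over triplicate slides.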 Particulars: fibrinogen-A647 binding fluorescence, higher = more signal.
Assay [5] deals with Follistatin (Homo sapiens) (UniProt P19883). Put plainly: FST protein binding to printed compounds – biochemical, small-molecule microarray, 635/667 nm fluorescence, primary screen (AID 1132). Particulars: 635 nm fluorescence, higher = more signal.
Chain of Follistatin (Homo sapiens) (P19883 whole entry, looked up): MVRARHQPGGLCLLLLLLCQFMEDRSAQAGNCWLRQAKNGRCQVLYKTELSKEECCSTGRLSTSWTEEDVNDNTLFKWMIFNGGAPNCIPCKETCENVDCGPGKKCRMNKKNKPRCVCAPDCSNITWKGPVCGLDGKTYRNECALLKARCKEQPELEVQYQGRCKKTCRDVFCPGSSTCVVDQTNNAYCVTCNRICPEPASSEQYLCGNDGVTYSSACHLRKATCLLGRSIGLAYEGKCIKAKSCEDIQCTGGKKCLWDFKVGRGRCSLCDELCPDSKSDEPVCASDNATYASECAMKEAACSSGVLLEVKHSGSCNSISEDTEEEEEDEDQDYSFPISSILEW
Assay [6] deals with Fibroblast growth factor 2 (Homo sapiens) (UniProt P09038). The experiment in a line: basic fibroblast growth factor binding to printed compounds – biochemical, small-molecule microarray, 635/667 nm fluorescence, primary screen (AID 1133). The following applies: FGF2, fluorescence 635/667, higher = more signal.
Chain of Fibroblast growth factor 2 (Homo sapiens) (P09038 whole entry, looked up): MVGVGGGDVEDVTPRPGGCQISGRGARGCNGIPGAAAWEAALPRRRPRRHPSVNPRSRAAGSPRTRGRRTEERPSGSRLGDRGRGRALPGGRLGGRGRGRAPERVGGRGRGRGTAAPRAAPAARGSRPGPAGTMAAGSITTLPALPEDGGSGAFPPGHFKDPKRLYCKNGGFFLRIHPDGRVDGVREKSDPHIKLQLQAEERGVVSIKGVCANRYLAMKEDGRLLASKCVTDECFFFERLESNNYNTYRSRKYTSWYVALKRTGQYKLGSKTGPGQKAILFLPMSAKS
The nature of assay [7]: JC-1 mitochondrial potential readout, lung cancer cells – cell-based, A549, JC-1 fluorescence, basal, 24 h, 100 nL, profiling panel (AID 1138).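 Note: A549 lung adenocarcinoma cells under basal conditions with no added stimulus; test concentration not given here.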 Particulars: higher = more signal.
For a further assay, the system named is Lefty1. Put plainly: Lefty1 protein binding to printed compounds – biochemical, small-molecule microarray, 635/667 nm fluorescence, primary screen (AID 1139). The following applies: fluorescence 635/667, higher = more signal.
The test system of assay [8] is wheat germ agglutinin (Triticum aestivum), Alexa647-labelled. The experiment in a line: Alexa647-WGA lectin binding to printed small molecules – biochemical, small-molecule microarray, 635/667 nm fluorescence, artefact control for SMM control-protein annotation, profiling panel (AID 1140).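 Note: score merges 667 nm feature emission with signal to noise over triplicate slides.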 Particulars: WGA-A647 binding, 635 nm fluorescence, higher = more signal.
Assay [9] has as its target Luciferin 4-monooxygenase (Photinus pyralis) (UniProt P08659). Put plainly: inhibition of purified Photinus pyralis luciferase – biochemical, luminescence, purified enzyme, 2006 set, primary screen (AID 1141).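 Note: cell-free assay with purified firefly luciferase at 100 ng per well in PBS; test concentration not given here.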 The following applies: purified firefly luciferase, SteadyGlo luminescence, 30 min; higher = more signal, called active from +8 up or from −8 down.
Assay [10] has as its system Wnt5a (protein binding on small-molecule microarray). The experiment in a line: small molecules binding Wnt5a protein – biophysical, small-molecule microarray, 635/667 nm fluorescence, primary screen (AID 1142).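 Note: fluorescence read at 667 nm with signal to noise per printed feature.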 Particulars: 635 nm fluorescence, higher = more signal.
The nature of assay [11]: ATP-based viability of Huh7 replicon cells – cell-based, CellTiter-Glo luminescence, basal, 48 h, cytotoxicity control for HCV replication inhibitor project, primary screen (AID 1143).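 Note: Huh7 hepatoma cells carrying a hepatitis C replication reporter with no stimulus; test concentration not given here.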 Particulars: higher = more signal, called active from +8 up or from −8 down.
Assay [12] can be described thus: Pseudomonas biofilm growth suppression – PAO1 strain, BacTiter-Glo luminescence, LB-PBS, primary screen (AID 1144). Particulars: P. aeruginosa PAO1 biofilm, 12 h, higher = more signal.
The nature of assay [13]: basal CRE-LacZ reporter activity in PC12 – cell-based, unstimulated, primary screen (AID 1145). Particulars: no forskolin, luminescence, 4.5 h, higher = more signal, called active from +8 up or from −8 down.
Assay [14] can be described thus: forskolin-driven CRE-LacZ activity in PC12 – cell-based, CRE-LacZ reporter, forskolin-stimulated, primary screen (AID 1146).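 Note: PC12 cells with 6xCRE LacZ reporter stimulated by forskolin 10 µM; beta-galactosidase reporter signal reflecting CREB driven transcription.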 The following applies: luminescence, 4.5 h, higher = more signal, called active from +8 up or from −8 down.
For assay [15], the target named is Streptavidin (Streptomyces avidinii) (UniProt P22629). The experiment in a line: compounds binding control protein streptavidin – biophysical, small-molecule microarray, 635/667 nm fluorescence, artefact control for SMM compound annotation, primary screen (AID 1147).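 Note: signal reflects streptavidin binding to arrayed compounds as a control protein.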 The following applies: higher = more signal.
Chain of Streptavidin (Streptomyces avidinii) (P22629 whole entry, looked up): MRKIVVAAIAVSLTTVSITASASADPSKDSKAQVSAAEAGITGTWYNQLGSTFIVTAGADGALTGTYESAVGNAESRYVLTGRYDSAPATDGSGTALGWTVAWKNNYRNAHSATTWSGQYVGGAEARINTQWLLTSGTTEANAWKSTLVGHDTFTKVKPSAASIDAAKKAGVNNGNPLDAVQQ
Assay [16] can be described thus: probe aInhba binding on compound microarray – biochemical, small-molecule microarray, 635/667 nm fluorescence, primary screen (AID 1148).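 Note: score merges 667nm spot fluorescence with signal-to-noise for antibody binding to printed compounds.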 The following applies: higher = more signal.
Assay [17] concerns the target Torsin-1A (Homo sapiens) (UniProt O14656). The experiment in a line: TOR1A wild-type binding on microarray – cell lysate, small-molecule microarray, lysate, 635/667 nm, primary screen (AID 1149). The following applies: COS7 hTOR1A-WT lysate, 635 nm fluorescence, higher = more signal.
The target is the same in assay [18]. Put plainly: torsin A mutant lysate binding on microarrays – cell lysate, small-molecule microarray, COS7 lysate, 635/667 nm fluorescence, primary screen (AID 1150).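 Note: score pools 667 nm emission and signal to noise measuring lysate protein binding.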 Particulars: COS7 hTOR1A mutant lysate, 635 nm fluorescence, higher = more signal.
Assay [19] deals with Sonic hedgehog protein (Shh). The experiment in a line: Sonic hedgehog microarray binding compounds – biochemical, small-molecule microarray, 635/667 nm fluorescence, primary screen (AID 1151).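 Note: Shh protein binding to compounds spotted on small-molecule microarray slides; score combines spot fluorescence intensity with signal-to-noise across triplicate slides.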 Particulars: 635 nm fluorescence, higher = more signal.

Chain of Luciferin 4-monooxygenase (Photinus pyralis) (P08659 whole entry, looked up): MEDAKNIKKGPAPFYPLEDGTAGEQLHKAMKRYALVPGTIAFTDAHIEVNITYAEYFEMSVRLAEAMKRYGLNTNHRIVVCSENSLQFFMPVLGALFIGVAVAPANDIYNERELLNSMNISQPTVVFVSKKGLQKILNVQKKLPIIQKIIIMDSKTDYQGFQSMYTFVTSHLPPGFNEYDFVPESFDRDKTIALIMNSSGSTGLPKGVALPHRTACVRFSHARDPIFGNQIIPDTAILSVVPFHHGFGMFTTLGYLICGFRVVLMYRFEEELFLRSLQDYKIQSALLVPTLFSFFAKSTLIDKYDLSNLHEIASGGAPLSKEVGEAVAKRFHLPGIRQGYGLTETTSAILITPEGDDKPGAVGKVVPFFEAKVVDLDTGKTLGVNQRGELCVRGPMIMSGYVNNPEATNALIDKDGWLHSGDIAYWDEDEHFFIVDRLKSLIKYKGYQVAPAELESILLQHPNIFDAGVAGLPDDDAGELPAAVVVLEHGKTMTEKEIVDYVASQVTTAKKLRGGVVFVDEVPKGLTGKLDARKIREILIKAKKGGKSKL
Chain of Torsin-1A (Homo sapiens) (O14656 whole entry, looked up): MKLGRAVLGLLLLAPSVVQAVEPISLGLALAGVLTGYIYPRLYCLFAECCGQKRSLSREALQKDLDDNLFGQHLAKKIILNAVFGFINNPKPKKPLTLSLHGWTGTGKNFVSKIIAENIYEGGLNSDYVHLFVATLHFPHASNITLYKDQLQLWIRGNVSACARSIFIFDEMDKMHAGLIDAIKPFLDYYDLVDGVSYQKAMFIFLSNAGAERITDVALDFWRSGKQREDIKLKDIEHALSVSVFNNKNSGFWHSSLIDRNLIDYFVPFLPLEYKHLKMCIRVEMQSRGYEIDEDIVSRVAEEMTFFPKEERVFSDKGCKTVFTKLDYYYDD

Take `COCCCNC(=O)[C@@]1(C)c2ccccc2C(=O)N(Cc2cc(C(F)(F)F)cc(C(F)(F)F)c2)[C@H]1c1ccc(CO)cc1`: the composite z-score is -0.12 in assay [1]; -0.203 in [2]; 0.295 in [3]; 0.207 in assay [4]; -0.672 in assay [5]; -1.5 in assay [6]. For the same molecule, the composite z-score in the assay with Lefty1 is -0.191; in assay [8] it was 0.0593; in assay [10] it was -0.676; in [15], -0.673; in assay [16] it was -0.0675; with Torsin-1A (Homo sapiens) [17], -1.37. The composite z-score with Torsin-1A (Homo sapiens) [18] was -1.27; in assay [19] it was -0.207. The z-score in assay [7] is 0.509; in assay [9] it was 1.16 (inactive); in assay [11], -2.82 (inactive); in assay [12] it was -0.417 (inactive); in assay [13], 0.468 (inactive); in [14], 0.243 (inactive).
On to `CCOC(=O)C1=C[C@@H](C(C)C)N(S(=O)(=O)c2ccc(C)cc2)[C@H]1c1ccc(C(C)C)cc1`, for which the composite z-score was 0.408 in assay [1]; 1.15 in [2]; 1.54 in assay [3]; 0.915 in [4]; 1.23 in [5]; -0.067 in [6]. The composite z-score in the assay on Lefty1 is 0.752; in assay [8], 0.734; in [10], 0.336; in [15], 1.58; in assay [16], -0.121; with Torsin-1A (Homo sapiens) [17], 1.05. The composite z-score is 0.644 in the assay with Torsin-1A (Homo sapiens) [18] and 0.31 in assay [19]. In addition, the z-score in assay [7] is 2.96; in [9] it was 2.41 (inactive); in assay [11] it was -3.48 (inactive); in assay [12], -0.228 (inactive); in [13] it was -0.676 (inactive); in [14], 0.359 (inactive).
In the case of `O=C1O[C@H](c2ccccc2)[C@H](c2ccccc2)N2[C@H]1[C@@H](C(=O)NC[C@H](O)c1ccccc1)[C@]1(C(=O)Nc3ccc(C#CCCO)cc31)[C@H]2c1ccc(O)cc1`, the composite z-score in [1] was -1.3; in assay [2], -1.08; in assay [3], -0.598; in assay [4] it was -1.07; in assay [5] it was -1.26; in assay [6], -0.702. Moreover, the composite z-score is -0.929 in the assay with Lefty1; -1.09 in assay [8]; -0.11 in assay [10]; -1.11 in [15]; 0.295 in assay [16]; -0.596 with Torsin-1A (Homo sapiens) [17]. In addition, the figures for the composite z-score (with Torsin-1A (Homo sapiens) [18]; in assay [19]) were -1.36 and -0.606, respectively. Further, the z-score in [7] is -1.17; in assay [9], 0.145 (inactive); in [11], -4.32 (inactive); in assay [12] it was -1.16 (inactive); in [13], -0.329 (inactive); in assay [14], 0.0393 (inactive).
With `CN1C(=O)C2C(C1=O)C1C=C(CCCO)C2C(c2cccs2)N1C` (stereo not given), the composite z-score in [1] is 0.121; in [2], -0.612; in assay [3] it was -0.0834; in assay [4], -0.234; in [5] it was 0.143; in [6] it was 0.0096. The composite z-score with Lefty1 is -0.76; in [8], -0.1; in assay [10], 0.0691; in assay [15] it was -0.96; in assay [16] it was 0.141; with Torsin-1A (Homo sapiens) [17], -0.381. Besides, the composite z-score with Torsin-1A (Homo sapiens) [18] was -0.332; in assay [19], -0.11. The z-score is 1.15 in [7]; -0.39 (inactive) in assay [9]; -0.273 (inactive) in assay [11]; 0.0748 (inactive) in assay [12]; 0.236 (inactive) in assay [13]; 0.289 (inactive) in assay [14].
For the molecule `COC(=O)C(CC#Cc1ccc2c(c1)[C@]1(C(=O)N2)[C@H](c2ccc(OCCO)cc2)N2[C@H](c3ccccc3)[C@H](c3ccccc3)OC(=O)[C@H]2[C@@H]1C(=O)NC[C@H](O)c1ccccc1)C(=O)OC`, the composite z-score in assay [1] was determined as 1.06; in assay [2] it was 1.23; in assay [3], 0.751; in assay [4], 0.849; in [5] it was 0.966; in assay [6] it was 0.387. Moreover, the composite z-score was determined as 0.346 in the assay on Lefty1; 1.16 in assay [8]; 0.593 in [10]; 0.472 in assay [15]; 0.0442 in assay [16]; 0.413 with Torsin-1A (Homo sapiens) [17]. Moreover, the composite z-score with Torsin-1A (Homo sapiens) [18] was found to be 0.532; in assay [19], 1.4. Further, the z-score is -0.816 in assay [7]; -1.67 (inactive) in [9]; -1.17 (inactive) in assay [11]; -0.923 (inactive) in assay [12]; 0.0384 (inactive) in assay [13]; -0.926 (inactive) in [14].
